Assay results: PubChem BioAssay (NCATS)
Results filed as inconclusive are left out. Activity calls are given as the source filed them. Calls follow the shape of the dose curve; as a rule, active = well fitted cell-killing curve with a large enough effect; inconclusive = small, poorly fitted or top-dose-only effect; inactive = flat fitted curve, though single readings scatter.

Tests used:
[1] = Cell Viability - LYMP2-013 (AID 970); details: LYMP2-013 lymphoblastoid cells viability; series mostly up to 92.2 µM; also: nearly all actives have a fitted effect of over 55% in size
Outline: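 qHTS cytotoxicity: ATP-dependent luminescence (CellTiter-Glo, 30 min room temperature) read after 24 h compound exposure at 37 C of 2500 LYMP2-013 lymphoblastoid cells per well. Concentration-response fitted with Hill equation to give AC50.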

[2] = Cell Viability - LYMP2-015 (AID 971); details: LYMP2-015 lymphoblastoid cell viability; series mostly up to 92.2 µM; also: nearly all actives have a fitted effect of over 55% in size
Outline: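 Cytotoxicity readout: decrease in intracellular ATP (CellTiter-Glo luminescence) in 2500 LYMP2-015 lymphoblastoid cells/well after 24 h compound exposure at 37 C. Concentration-response data fitted with the standard Hill equation to give AC50.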

[3] = Cell Viability - LYMP2-017 (AID 972); details: LYMP2-017 lymphoblastoid cell viability; series mostly up to 92.2 µM; also: nearly all actives have a fitted effect of over 55% in size
Outline: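 CellTiter-Glo luminescence (cellular ATP, 30 min RT) measured cytotoxicity after 24 hr compound treatment at 37 C. Cells were a human lymphoblastoid line, LYMP2-017, plated at 2500/well and incubated 5 hr first; concentration-response fitted with Hill equation for AC50.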

[4] = Cell Viability - LYMP2-019 (AID 973); details: LYMP2-019 lymphoblastoid cell line viability; series mostly up to 92.2 µM; also: nearly all actives have a fitted effect of over 55% in size
Outline: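 AC50 values come from Hill-equation fits of luminescent intracellular ATP (CellTiter-Glo, 30 min, room temperature) following 24 h compound exposure at 37 C. Cells: LYMP2-019 lymphoblastoid line, 2500 per well, in complete culture medium.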

[5] = Cell Viability - LYMP2-021 (AID 974); details: LYMP2-021 lymphoblastoid cells viability; series mostly up to 92.2 µM; also: nearly all actives have a fitted effect of over 55% in size
Outline: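 AC50 values come from Hill-equation fits to CellTiter-Glo luminescence (ATP content), read after 24 hour compound exposure at 37 C of 2500 LYMP2-021 lymphoblastoid cells/well; tetraoctylammonium bromide as positive control.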

[6] = Cell Viability - LYMP2-023 (AID 975); details: LYMP2-023 lymphoblastoid cell viability; series mostly up to 92.2 µM
Outline: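 Intracellular ATP, read by CellTiter-Glo luminescence, reports viability after 24 hr compound exposure at 37 C. 2500 lymphoblastoid cells/well (LYMP2-023) seeded 5 hr beforehand; Hill fits give AC50; positive control tetraoctylammonium bromide.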

[7] = Cell Viability - LYMP2-025 (AID 976); details: LYMP2-025 lymphoblastoid cell viability; series mostly up to 92.2 µM
Outline: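 Cytotoxicity read as loss of intracellular ATP (luciferase luminescence) after 24 h compound treatment at 37 C. Uses LYMP2-025 lymphoblastoid cells in 1536-well format; Hill-equation modelling gives AC50; tetraoctylammonium bromide as positive control.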

[8] = Cell Viability - LYMP2-002 (AID 977); details: LYMP2-002 lymphoblastoid cell viability, qHTS; series mostly up to 92.2 µM
Outline: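 In this qHTS viability screen, 2500 human lymphoblastoid cells per well receive compound for 24 hr at 37 C, and luciferase-based ATP luminescence gives the viability signal. Tetraoctylammonium bromide serves as positive control.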

[9] = Cell Viability - LYMP2-006 (AID 978); details: LYMP2-006 lymphoblastoid cell viability, qHTS; series mostly up to 92.2 µM; also: nearly all actives have a fitted effect of over 60% in size
Outline: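 In this cytotoxicity screen, the human lymphoblastoid line grew in complete medium with test compounds for 24 hr at 37 C. Cellular ATP served as the viability signal.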

[10] = Cell Viability - LYMP2-007 (AID 979); details: LYMP2-007 lymphoblastoid cell viability; series mostly up to 92.2 µM;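 also: cells exposed to compound for 24 h before reading; nearly all actives have a fitted effect of over 60% in size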
Outline: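 AC50 values come from Hill-equation fits of luminescent intracellular ATP (CellTiter-Glo, 30 min, room temperature) following 24 h compound exposure at 37 C. Cells: LYMP2-007 lymphoblastoid line, 2500 per well, in complete culture medium.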

[11] = Cell Viability - LYMP2-008 (AID 980); details: LYMP2-008 lymphoblastoid cell viability, qHTS; series mostly up to 92.2 µM; also: nearly all actives have a fitted effect of over 60% in size
Outline: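 Cytotoxicity determined from ATP-dependent luciferase luminescence (CellTiter-Glo) following 24 h compound exposure of human lymphoblastoid LYMP2-008 cells at 37 C. Concentration-response data fitted to the Hill equation to give AC50.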

[12] = Cell Viability - LYMP2-010 (AID 981); details: LYMP2-010 lymphoblastoid cell viability, qHTS; series mostly up to 92.2 µM; also: nearly all actives have a fitted effect of over 55% in size
Outline: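 CellTiter-Glo ATP luminescence measured cytotoxicity after 24 h compound exposure at 37 C. LYMP2-010 cells were seeded at 2500/well, with tetraoctylammonium bromide as control; concentration-response curves gave AC50 values by the Hill equation.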

[13] = Cell Viability - LYMP2-012 (AID 982); details: LYMP2-012 lymphoblastoid cell viability qHTS; series mostly up to 92.2 µM
[14] = Cell Viability - LYMP2-014 (AID 983); details: LYMP2-014 lymphoblastoid cells, viability qHTS; series mostly up to 92.2 µM; also: nearly all actives have a fitted effect of over 50% in size
Outline: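 Intracellular ATP loss, read by luciferase luminescence, measures acute cytotoxicity after 24 h compound exposure of lymphoblastoid LYMP2-014 cells (2500/well, 37 C). Concentration-response data fitted to the Hill equation for AC50.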

[15] = Cell Viability - LYMP2-016 (AID 984); details: LYMP2-016 lymphoblastoid cell viability, qHTS; series mostly up to 92.2 µM; also: nearly all actives have a fitted effect of over 55% in size
Outline: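 Concentration-dependent ATP depletion measured in LYMP2-016 lymphoblastoid cells, 24 h, 37 C; luciferase-based luminescent detection; Hill-equation AC50.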

[16] = Cell Viability - LYMP2-018 (AID 985); details: LYMP2-018 lymphoblastoid cells, viability (qHTS); series mostly up to 92.2 µM; also: nearly all actives have a fitted effect of over 50% in size
Outline: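 Viability read as CellTiter-Glo luminescence (cellular ATP) after 24 hr compound exposure at 37 C of 2500 LYMP2-018 lymphoblastoid cells/well, pre-plated 5 hr. Hill-equation modelling gave AC50.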

[17] = Cell Viability - LYMP2-020 (AID 986); details: series mostly up to 92.2 µM; also: nearly all actives have a fitted effect of over 55% in size
Outline: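 Cytotoxicity in qHTS format: luminescent ATP readout from CellTiter-Glo after 24 h compound exposure at 37 C in complete medium. LYMP2-020 lymphoblastoid cells were seeded at 2500/well; concentration-response data fitted to the Hill equation for AC50.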

[18] = Cell Viability - LYMP2-022 (AID 987); details: LYMP2-022 lymphoblastoid cell viability; series mostly up to 92.2 µM; also: nearly all actives have a fitted effect of over 55% in size
Outline: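 Cytotoxicity read as decreased cellular ATP (CellTiter-Glo luminescence, 30 min room temperature) after 24 hours compound exposure of 2500 lymphoblastoid LYMP2-022 cells/well at 37 C. Concentration-response data fitted with standard Hill equation for AC50.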

[19] = Cell Viability - LYMP2-024 (AID 988); details: LYMP2-024 lymphoblastoid cell viability; series mostly up to 92.2 µM; also: nearly all actives have a fitted effect of over 60% in size
Outline: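 Cytotoxicity was taken as a decrease in ATP (CellTiter-Glo luminescence) after 24 hr compound exposure at 37 C of LYMP2-024 lymphoblastoid cells, 2500 cells/well. Concentration-response data were fitted to the Hill equation to give AC50.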

[20] = Cell Viability - LYMP2-026 (AID 989); details: LYMP2-026 lymphoblastoid cell viability, qHTS; series mostly up to 92.2 µM; also: nearly all actives have a fitted effect of over 50% in size
Outline: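 Cytotoxicity read as ATP-dependent luminescence (CellTiter-Glo, 30 min room temperature) after 24 h compound treatment at 37 C. LYMP2-026 lymphoblastoid line seeded at 2500 cells/well; AC50 derived by standard Hill equation.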

Measured: outcome

Cc1occc(=O)c1O
inactive: all assays above

CC1=CC(=O)CC(C)(C)C1(O)/C=C/C(C)=C\C(=O)O (stereo not given)
inactive: all assays above

C=C(C)[C@H]1CC=C(C)C(=O)C1
inactive: all assays above

C=CC(C)(O)CCC=C(C)C (stereo not given)
inactive: all assays above

COS(C)(=O)=O
inactive: all assays above
